# In all, about 53,000 sequences went through this assay and about 3,700 (7%) were called active. This is one part of a sample in which actives are shown more often than they occur. A number with no mark means an inactive call.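 Rule for the calls: active = gene knockdowns whose robust z-score for IL-1 alpha signal is at least 2 or at most -2, so actives lie on both sides; inactive = the rest.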
# Assay: Components of the Cytosolic LPS Sensing Pathway: Gene Identification via Genome-wide siRNA Screen;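 note: robust z of the log signal after scaling to non-targeting control siRNA wells of the plate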
# Settings: RAW264.7 macrophages, IL-1a HTRF, actives lie on both sides, screened at 100 nM (by protocol), cells primed 5 h with Pam3CSK4 first
# In short: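 Mouse macrophage line RAW264.7 is transfected with siRNA (100 nM final), grown 48h, primed with TLR ligand Pam3CSK4 5 h and given intracellular LipidA 24 h. IL-1a in supernatant is read by HTRF and viability by luminescence.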
row,Sequence,z-score
1,GCCUGAUACCUUGAAGGAATT against Qpctl,-0.382
2,GGCCAGGAAAUAUGAAAUATT against Phtf1,-0.352
3,GGAUGCUAGACUAAUACUATT against Slc25a32,1.3
4,GCGUGAACCUCCUUCUUGATT against Ramp3,-1.29
5,CCCUAAGUAUAGGAUCGGATT against Macroh2a1,-1.07
6,GGAUUACAGGCAUUUGGUUTT against Hmgn1,3.01 (active)
7,GCUGCUGGAAACUAGACUGTT against Cyp2b13,-1.71
8,GACUCUAAACCUAGCAGCGTT against Basp1,-2.34 (active)
9,GGAACUUCAGAGUAAACCUTT against H2-T23,0.096
10,GGAAAGAAAUGAAUCAGUATT against Rnf216,0.882
11,GGCCUUUGAUGACUUCAUCTT against Cacna1h,0.904
12,CCUGGAGAUUCAGUACGAATT against Krt25,1.55
13,GGUGACAGGAAAGUUCUGUTT against Gsdmc2,2.07 (active)
14,GGAUCUGAUCCAGACUUCUTT against Ndrg1,2.05 (active)
15,GGGAAUUUCAGGCUAUAUUTT against Taf2,1.13
16,CGGUUCCAACCUUGAAAAATT against H1f10,-0.676
17,GGUUCAUGUCAUCUUUAACTT against Calr,-1.21
18,GGCAAAAUCGUGAAAAUUCTT against Vwf,-0.144
19,AAAAAACAGCACCCUGAUGTT against Olfr204,1.1
20,GCAUCCUUUGUCGAAGUGGTT against Clec18a,-0.495
21,CCUGCUAAACCUGGACCAUTT against Hic1,1.61
22,GCGCAUGAGUGCAAGGAUUTT against Prdm16,0.265

row,Sequence,z-score
1,GCUGGUGUCGGCAAAUCCUTT against Wnk1,-0.62
2,GCCAAGUAAAACCAAAUGUTT against Ldlrad4,-1.85
3,GGUAACUUUGAACUGAUCCTT against 1700030J22Rik,-1.17
4,GGAAUACGACAGAACUCCATT against Extl1,0.218
5,GGAAGAAGACACAAAAAAUTT against Rcan3,3.53 (active)
6,GGAAAACCUACCGAAGUUATT against Irf3,2.79 (active)
7,GCUUAAUGCCUUGAAACGATT against Tsg101,1.9
8,CCCAGUAAUAUGAAAAGAGTT against Gucy2f,-0.408
9,GGGAUAGUGUUCCUUAUCUTT against Neu1,-2.6 (active)
10,GGACAGUUCGUGUUUGGUUTT against Wdfy2,0.0956
11,GGGACCUACAUUACAAUUUTT against Suz12,1.06
12,GGGCCUCCAUCCUACUAUGTT against Grina,1.65
13,GGAGCUAGCCAACUUCGAUTT against Lsr,-0.182
14,GGCAAGUGAGGAAAAGAGGTT against Setd1a,-0.741
15,GGCUAAAUUAUUGCGCAAATT against C1qbp,2.34 (active)
16,GCAGUAUGUAAACCCUUACTT against Olfr1463,0.558
17,GGAAGGUUUCGCUUUGAAUTT against Tarm1,-0.469
18,GGAUGUGUUCUAUUCUAUATT against Oprl1,0.134
19,GGAUAUGCACUGUUUUCAATT against Nudt16,2.28 (active)
20,GCAAUCUGUCCUUCUGUGATT against Olfr1133,-0.818
21,GGAACUUCUACAGUCCUCCTT against Parp16,0.193
22,GCUUCUUGAAAGUACAUUGTT against Nae1,0.386

row,Sequence,z-score
1,GGCAGAUGUAUGAAAUCUUTT against Fancc,-0.196
2,GCCACUAUCUGGAUAAGGATT against Ftl1,-3.54 (active)
3,GGAUACCAAGAUUCCAAAUTT against Pik3r4,2.19 (active)
4,CCAGAUCAUCGUGCAGAAUTT against E4f1,0.557
5,GGUGGAGAGUGAACAACAATT against Tpr,-1.25
6,GGUUAUCCAGAGAGUGCAUTT against Arl4d,1.01
7,GGUGUUUGAUAGGUAUCUUTT against Ptpa,-1.12
8,GGCAAGUCUUUAAAAGUCCTT against Xrcc2,-1.48
9,GGGACACGAUGAGGAGUCATT against Cfap410,-2.21 (active)
10,AUGCUUUGAUCAGUAUGAATT against Vmn1r188,-2.38 (active)
11,CCUACAUCAGGUCAGCAAGTT against Mrto4,1.26
12,GGACUAAUCCCAUUUUCUUTT against Zfp422,-0.292
13,CGGUUAGAUGAGCUUGAGATT against Smad2,-0.725
14,GGUACUGGAAAGAAAUGAGTT against Exph5,0.356
15,GGAGCAUGUAGAGGUUUACTT against Txnrd2,2.44 (active)
16,CCAGGACUUACUCAGUAAUTT against Setd6,-0.72
17,GCUAGAGGAGUUUCUAAACTT against Clu,0.0975
18,CCAUUCCAGUUAUGUCAAUTT against Pus3,-1.06
19,GCAUAACCAAGUGUGAUGCTT against Actrt2,-0.439
20,GGAAGCCUAGUUUUUUUAATT against Csnk2a1,2.89 (active)
21,CCAGAGUACAGUGUAGUCATT against Hspb6,0.508
22,GGAAAAGCAUCAAUUGAUGTT against Abca8b,-1.02

row,Sequence,z-score
1,GGCCUUGAAGGAGUAUGAGTT against Atp2a3,-2.62 (active)
2,GCACCUGGGCCUUUGAAUATT against Hes2,-0.754
3,GGUGUGUGGCCAGAAAGUUTT against Sfi1,-2.83 (active)
4,CCCUCAACCAUUGUUCGAGTT against Rasal1,-0.328
5,CCCAAGCAAUUACAGUACUTT against Olfr263,-0.543
6,GCAAAUGUUGCCCAUCGUGTT against Ppp2r1b,0.44
7,GGGACAACAUGGAUUCAAGTT against Sult1c2,0.685
8,GGAAAGUCAGGAUGAAUAUTT against Cst9,0.0511
9,GGAAGGUGAUGAAGGAUCGTT against Fam118a,0.0491
10,GGACAAGGAGGAUUUCUUCTT against Nprl2,-0.226
11,GGAAGUCAAGCAUAUUGCCTT against Sntb2,3.04 (active)
12,GGUUCCUCACAAGCAUUCUTT against Olfr818,0.276
13,GGGAAAAGUAUCCUCUGUUTT against Olfr877,-0.968
14,GGAGCUAUACUGCUUUUCCTT against Mtmr7,1.61
15,CCGGUCAAAAUUGAAAAGGTT against Bves,0.666
16,GGGCCCAGAUUUCAAUGGGTT against Car14,0.379
17,GGGAUGAUUUUGAGAUUUUTT against Dmpk,2.74 (active)
18,CCUGUCGUUUAACCCUGUCTT against Fis1,-0.96
19,GCUGGUAACAGAAUUUCUUTT against Aox2,0.515
20,GGUCAAAAUAGAAGGAGUATT against Klhl4,0.124
21,GCUUCCUUCUGCUAGAUGGTT against Oxct2a,-0.409
22,GGAAAAAUGGCAACUUCAATT against Dock3,0.766

row,Sequence,z-score
1,GAAUCGGAGGACAAAAUACTT against Emx1,0.368
2,GCGAAAAAGAUCGUCCUUGTT against Polr3a,-0.444
3,GGAGCACAAUAGUAAACUATT against Polr1a,2.78 (active)
4,GCUAAUGAUUUCCGCUUUGTT against Tyw1,0.367
5,GCACGGCGAAAAAAUCUUCTT against Katnal2,-0.167
6,GGCAAUAUUUCAGAACCUGTT against Tfb2m,0.44
7,GGCAAAGAAUUCAAUCGGATT against Atp2b2,-0.235
8,CCAAAUUGCUUACAUGAUATT against Greb1,1.44
9,GGAAAUUUUCAAGCUCAAGTT against Gsdmd,-2.44 (active)
10,GGCAUCAAAAAGCAGACAATT against Erich2,-1.98
11,GGAGCACUUUAAGUUAUACTT against Rnf225,1.73
12,GCUACAACAAGACAAAGUCTT against Tada1,1.84
13,GGGUAAAAGUAGCUGCCCUTT against Trp53inp2,-0.401
14,CCUUCCUCGUGAUUCGCUATT against Lman2l,-0.461
15,GCCCUGGAAAGGAUGUUUGTT against Hba-a1,-0.607
16,GCUUCAUCUUACCUACUCATT against Synb,-0.825
17,GGCCCAGCAGACAACUUUATT against Sgca,0.797
18,GGCCAUUUAUCCAUGGUUGTT against Zdhhc17,0.954
19,GGAUCUAAGGAAGUUUCUGTT against Gfpt2,0.594
